Results taken from the antibiotic and cytotoxicity screens of Wong et al. (2023).
In all, about 39,000 compounds went through this assay and about 3,300 (8.5%) were called active. What follows is part of a selection rich in actives, with near analogues and random picks from the rest.

Tested on: HepG2
Assay: cytotoxicity call (relative viability < 0.9)
Conditions: 10 µM

Compound | cytotoxicity call
COc1ccc(S(=O)(=O)N(C)C[C@@H]2Oc3ccc(N(C)C)cc3C(=O)N([C@@H](C)CO)C[C@H]2C)cc1 | active
C[C@H](CO)N1C[C@H](C)[C@H](CN(C)Cc2ccc(C(=O)Nc3ccccc3N)cc2)Oc2c(NC(=O)c3nc4ccccc4s3)cccc2C1=O | inactive
C[C@H](CO)N1C[C@H](C)[C@@H](CN(C)C(=O)CN2CCOCC2)Oc2ncc(C3=CCCCC3)cc2C1=O | inactive
Cc1ccc(S(=O)(=O)N(C)C[C@H]2OCCCC[C@@H](C)Oc3ccc(NC(=O)C4CCCCC4)cc3C(=O)N([C@H](C)CO)C[C@H]2C)cc1 | inactive
CC(C)CCCC(C)C1CCC2C3CC(=O)C4CC(O)CCC4(C)C3CCC12C (stereo not drawn) [5alpha-CHOLESTAN-3beta-OL-6-ONE ] | inactive
Cc1noc(C)c1S(=O)(=O)N(C)C[C@H]1Oc2ccc(NC(=O)NC(C)C)cc2CC(=O)N([C@H](C)CO)C[C@@H]1C | inactive
COC(=O)CSc1cc(C)nc(N)n1 | inactive
C[C@@H]1CN([C@H](C)CO)C(=O)c2cc(NC(=O)Nc3cccc4ccccc34)ccc2O[C@H]1CN(C)C(=O)Nc1ccc2c(c1)OCO2 | inactive
COc1ccc(S(=O)(=O)Nc2ccc3c(c2)C(=O)N([C@@H](C)CO)C[C@H](C)[C@@H](CN(C)S(=O)(=O)c2ccc(Cl)cc2)OCCCC[C@H](C)O3)cc1 | active
Cc1ccc(S[C@]2(C(=O)NCCCN(C)C)CC(=O)N(Cc3ccccc3Cl)[C@@H]2c2ccc(CO)cc2I)cc1 | inactive
CC(C)CC#Cc1ccc2c(c1)O[C@@H](CN(C)C(=O)C1CCOCC1)[C@H](C)CN([C@@H](C)CO)S2(=O)=O | inactive
C[C@@H](Oc1ccccc1)c1ccn[nH]1 | inactive
COc1ccc(NC(=O)Nc2ccc3c(c2)CC(=O)N([C@@H](C)CO)C[C@H](C)[C@@H](CN(C)Cc2ccc(C(=O)Nc4ccccc4N)cc2)O3)cc1 | inactive
COc1ccc(CN(C)C[C@H]2OCCCC[C@@H](C)Oc3ccc(NC(=O)NC4CCCCC4)cc3C(=O)N([C@H](C)CO)C[C@H]2C)cc1 | active
CN(C)CCCCNC(=O)[C@H]1C[C@H]2C(=O)NCC(=O)N2[C@H]1c1cccc(OCCO)c1 | inactive
C[C@H](CO)N1C[C@H](C)[C@@H](CN(C)C(=O)c2cnccn2)Oc2ncc(/C=C/c3ccccc3)cc2C1=O | inactive
C[C@@H]1CCCCO[C@@H](CN(C)S(=O)(=O)c2ccc(F)cc2)[C@@H](C)CN([C@H](C)CO)C(=O)c2cc(NC(=O)Nc3ccc(F)cc3)ccc2O1 | inactive
O=C(C[C@H]1CC[C@H]2[C@@H](COC[C@@H](O)CN2C(=O)c2ccccc2)O1)N1CCOCC1 | inactive
CC1(C)OC2CC3C4CC(F)C5=CC(=O)C=CC5(C)C4(F)C(O)CC3(C)C2(C(=O)CO)O1 (configuration not stated) | inactive
Cc1noc(C)c1NC(=O)Nc1cccc2c1O[C@@H](CN(C)Cc1ccc(-c3ccccc3)cc1)[C@@H](C)CN([C@H](C)CO)C2=O | inactive
O=C(N[C@@H](c1ccccc1)c1ccc2ccccc2n1)C1CCN(CCOc2ccc(Cl)cc2)CC1 | inactive
Cc1ccc(S(=O)(=O)N(C)C[C@@H]2OCCCC[C@H](C)Oc3ccc(NS(=O)(=O)c4ccc(F)cc4)cc3C(=O)N([C@@H](C)CO)C[C@H]2C)cc1 | active
C[C@@H]1CN([C@H](C)CO)C(=O)c2cc(NS(C)(=O)=O)ccc2O[C@@H]1CN(C)Cc1ccc(C(=O)Nc2ccccc2N)cc1 | inactive

Compound | cytotoxicity call
C[C@H]1CCCCO[C@H](CN(C)Cc2ccc(C(F)(F)F)cc2)[C@@H](C)CN([C@@H](C)CO)C(=O)c2cc(NC(=O)C3CCCCC3)ccc2O1 | active
C[C@@H]1CN([C@@H](C)CO)C(=O)c2cc(NC(=O)Nc3ccc(F)cc3)ccc2O[C@@H](C)CCCCO[C@@H]1CN(C)Cc1ccccc1 | active
C[C@@H]1CCCCO[C@@H](CN(C)C)[C@H](C)CN([C@@H](C)CO)C(=O)c2cc(NC(=O)Nc3ccc(C(F)(F)F)cc3)ccc2O1 | inactive
C[C@H](CO)N1C[C@H](C)[C@H](CN(C)S(=O)(=O)c2cccs2)Oc2ccc(NC(=O)c3ccncc3)cc2C1=O | inactive
COCC(=O)Nc1ccc2c(c1)C(=O)N(C)C[C@H](OC)[C@@H](C)CN(C(=O)Cc1ccccn1)[C@H](C)CO2 | active
COC1C(C(=O)O)OC(C)C(O)C1O.COC1OC(C(=O)O)C(O)C(O)C1O (configuration not stated) [ALGINIC ACID [Mol Wt ~200,000; monomers shown] ] | active
C=CC(C1=CC(=O)C(OC)=CC1=O)c1ccc(O)cc1 (configuration not stated) | active
COc1ccc(CN(C)C[C@H]2Oc3c(NS(=O)(=O)c4cn(C)cn4)cccc3C(=O)N([C@H](C)CO)C[C@@H]2C)cc1 | inactive
COc1ccc(CN(C)C[C@@H]2Oc3ccc(NS(=O)(=O)c4cn(C)cn4)cc3C(=O)N([C@H](C)CO)C[C@@H]2C)cc1 | inactive
C[C@H]1CN([C@@H](C)CO)S(=O)(=O)c2ccc(-c3ccncc3)cc2O[C@@H]1CN(C)Cc1ccc(Oc2ccccc2)cc1 | inactive
C[C@@H]1CN([C@@H](C)CO)C(=O)c2cc(NC(=O)Nc3cccc4ccccc34)ccc2O[C@@H]1CN(C)C(=O)Nc1ccccc1 | inactive
C[C@@H]1CCCCO[C@H](CN(C)Cc2ccccc2)[C@@H](C)CN([C@@H](C)CO)C(=O)c2cc(NC(=O)c3ccccc3)ccc2O1 | inactive
C[C@@H]1CN([C@@H](C)CO)C(=O)c2cccc(NC(=O)c3ccncc3)c2O[C@H]1CN(C)S(=O)(=O)c1cccs1 | inactive
CC(C)c1ccc2c(ccc[n+]2C)c1 | inactive
C[C@H]1C[C@@H]2[C@@H](C[C@@H]1C)N[C@@H]1C(=O)NC(=O)N[C@H]1N2C[C@H](O)[C@H](O)[C@H](O)CO | inactive
COCC(=O)Nc1ccc2c(c1)C(=O)N(C)C[C@@H](OC)[C@H](C)CN(C(=O)Cc1ccccn1)[C@H](C)CO2 | inactive
C[C@@H]1CN([C@@H](C)CO)C(=O)c2cc(NC(=O)CCCCCC(=O)Nc3ccccc3N)ccc2O[C@@H]1CN(C)Cc1ccc(C(F)(F)F)cc1 | inactive
C[C@@H]1CCCCO[C@@H](CN(C)C(=O)Cc2ccccc2)[C@H](C)CN([C@@H](C)CO)C(=O)c2cc(NS(=O)(=O)c3ccc(F)cc3)ccc2O1 | inactive
CN(C)CCCN1c2ccccc2Sc2ccccc21.Cl | active
O=c1nc[nH]c2c1ncn2[C@@H]1O[C@H](CO)[C@@H](O)[C@H]1O | inactive
C[C@@H]1CN([C@H](C)CO)C(=O)Cc2cc(NC(=O)Nc3ccc(C(F)(F)F)cc3)ccc2O[C@H]1CN(C)Cc1ccc(C(F)(F)F)cc1 | inactive
Nc1cccc(C2=NCCN2)c1 | inactive
O=C1CCCSc2ccccc21 | inactive

Compound | cytotoxicity call
COc1cc([C@@H](O)CO)ccc1OS(=O)(=O)O | inactive
C[C@H](CO)N1C[C@H](C)[C@H](CN(C)Cc2ccc3c(c2)OCO3)Oc2ccc(NS(=O)(=O)c3cn(C)cn3)cc2CC1=O | inactive
O=C1N[C@@H](c2ccccc2)COCc2cn(nn2)CC[C@@H](Cc2ccc(C(F)(F)F)cc2)C(=O)N[C@@H](c2ccccc2)COCc2cn(nn2)CC[C@H]1Cc1ccc(C(F)(F)F)cc1 | inactive
C[C@@H]1CCCCO[C@@H](CN(C)S(=O)(=O)c2cccs2)[C@@H](C)CN([C@H](C)CO)C(=O)c2cc(NS(=O)(=O)c3cn(C)cn3)ccc2O1 | inactive
C[C@H](CO)N1C[C@H](C)[C@@H](CN(C)Cc2ccc3c(c2)OCO3)OCCCC[C@H](C)Oc2ccc(NC(=O)Nc3ccc(F)cc3)cc2C1=O | active
COc1ccc(C#Cc2cnc3c(c2)C(=O)N([C@@H](C)CO)C[C@H](C)[C@@H](CN(C)C(=O)CN(C)C)O3)cc1 | inactive
COc1ccc(CN(C)C[C@@H]2OCCCC[C@@H](C)Oc3ccc(NC(=O)Nc4ccc(OC)cc4)cc3C(=O)N([C@@H](C)CO)C[C@H]2C)cc1 | inactive
CC(C)CCCC(C)C1CCC2C3CCC4CC(O)CCC4(C)C3CCC12C (stereo not drawn) [5alpha-CHOLESTANOL ] | inactive
CC(C)NC(=O)N(C)C[C@H]1Oc2c(NC(=O)Nc3ccc4c(c3)OCO4)cccc2C(=O)N([C@H](C)CO)C[C@H]1C | inactive
O/N=C/c1ccccc1C(F)(F)F | active
C[C@H](CO)N1C[C@H](C)[C@@H](CN(C)C(=O)NC2CCCCC2)Oc2ccc(NC(=O)Nc3cccc4ccccc34)cc2C1=O | inactive
C[C@H](CO)N1C[C@H](C)[C@H](CN(C)Cc2ccccc2)OCCCC[C@H](C)Oc2ccc(NC(=O)Nc3ccc(F)cc3)cc2C1=O | active
C[C@@H]1CN([C@H](C)CO)C(=O)CCCn2nncc2CO[C@@H]1CN(C)S(=O)(=O)c1ccc(-c2ccccc2)cc1 | inactive
Cc1cccc(CN(C)C[C@@H]2Oc3ncc(-c4cc5ccccc5o4)cc3C(=O)N([C@H](C)CO)C[C@@H]2C)c1 | active
C[C@@H]1CN([C@H](C)CO)C(=O)c2cc(C#CC3(O)CCCC3)cnc2O[C@H]1CN(C)S(=O)(=O)c1ccccc1 | inactive
C[C@@H]1CN([C@H](C)CO)C(=O)c2cccc(NS(=O)(=O)c3cccs3)c2O[C@@H]1CN(C)S(=O)(=O)c1cccs1 | inactive
CO[C@H]1CN(C)C(=O)c2cc(NS(=O)(=O)c3ccccc3)ccc2OC[C@@H](C)N(C(=O)NC(C)C)C[C@H]1C | inactive
O=C1N[C@H]2[C@@H]1[C@@H]1C=C[C@H]2C1 | inactive
C[C@@H]1CN([C@@H](C)CO)C(=O)CCCn2cc(nn2)CO[C@H]1CN(C)S(=O)(=O)c1ccccc1C#N | inactive
O=C(Nc1cc(C(F)(F)F)cc(C(F)(F)F)c1)Nc1cnn(-c2ccc([N+](=O)[O-])cc2)c1C(F)(F)F | active
COCC(=O)N1C[C@H](C)[C@H](OC)CN(C)C(=O)c2ccc(NC(=O)Nc3ccccc3)cc2OC[C@H]1C | inactive
